In PubChem BioAssay:
Active and inactive are the calls of the source. Unless noted, the rule behind the calls is not given here.

Legend:
[1] = tested on: Wnt5a (protein binding on small-molecule microarray); assay: Wnt5a binders on small-molecule microarray, primary screen, biophysical, 635/667 nm fluorescence (AID 1142); details: 635 nm fluorescence, higher = more signal;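 note: fluorescence read at 667 nm with signal to noise per printed feature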
[2] = cell viability in Huh7 cells, primary screen, cytotoxicity control for HCV replication inhibitor project, CellTiter-Glo luminescence, basal, 48 h (AID 1143); details: Huh7 HCV replicon, higher = more signal, called active from +8 up or from −8 down;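 note: Huh7 hepatoma cells carrying a hepatitis C replication reporter with no stimulus; test concentration not given here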
[3] = P. aeruginosa biofilm formation inhibitors, primary screen, PAO1 strain, BacTiter-Glo luminescence, LB-PBS (AID 1144); details: 12 h, higher = more signal
[4] = CREB reporter modulators without forskolin, primary screen, cell-based, PC12, CRE-LacZ reporter, unstimulated (AID 1145); details: no forskolin, luminescence, 4.5 h, higher = more signal, called active from +8 up or from −8 down
[5] = CREB reporter modulators under forskolin, primary screen, cell-based, PC12, CRE-LacZ reporter, forskolin-stimulated (AID 1146); details: luminescence, 4.5 h, higher = more signal, called active from +8 up or from −8 down;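 note: PC12 cells with 6xCRE LacZ reporter stimulated by forskolin 10 µM; beta-galactosidase reporter signal reflecting CREB driven transcription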
[6] = biological target: Streptavidin (Streptomyces avidinii) (UniProt P22629); assay: streptavidin binders on small-molecule microarray, primary screen, artefact control for SMM compound annotation, biophysical, 635/667 nm fluorescence (AID 1147); details: streptavidin binding, higher = more signal;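 note: signal reflects streptavidin binding to arrayed compounds as a control protein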
Sequence of Streptavidin (Streptomyces avidinii) (P22629 whole entry, looked up): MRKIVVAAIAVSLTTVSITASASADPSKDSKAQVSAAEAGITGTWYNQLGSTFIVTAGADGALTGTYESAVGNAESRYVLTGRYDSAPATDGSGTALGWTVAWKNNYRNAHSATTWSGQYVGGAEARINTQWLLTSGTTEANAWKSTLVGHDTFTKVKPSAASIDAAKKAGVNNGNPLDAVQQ

[7] = small-molecule binders of probe aInhba, primary screen, biochemical, small-molecule microarray, 635/667 nm fluorescence (AID 1148); details: higher = more signal;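 note: score merges 667nm spot fluorescence with signal-to-noise for antibody binding to printed compounds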
Torsin-1A (Homo sapiens) [8] = biological target: Torsin-1A (Homo sapiens) (UniProt O14656); assay: torsin A binders from cell lysate, primary screen, small-molecule microarray, wild-type, 635/667 nm (AID 1149); details: COS7 hTOR1A-WT lysate, 635 nm fluorescence, higher = more signal
Sequence of Torsin-1A (Homo sapiens) (O14656 whole entry, looked up): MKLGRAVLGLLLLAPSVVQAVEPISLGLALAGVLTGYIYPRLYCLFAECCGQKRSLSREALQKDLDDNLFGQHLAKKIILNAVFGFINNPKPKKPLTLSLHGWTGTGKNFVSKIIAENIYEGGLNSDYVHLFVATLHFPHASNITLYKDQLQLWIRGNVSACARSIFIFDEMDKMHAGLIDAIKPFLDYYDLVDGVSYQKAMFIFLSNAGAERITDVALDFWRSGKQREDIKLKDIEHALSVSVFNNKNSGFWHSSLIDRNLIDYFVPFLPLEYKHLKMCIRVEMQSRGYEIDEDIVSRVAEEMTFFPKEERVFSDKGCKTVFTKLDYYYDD

Torsin-1A (Homo sapiens) [9] = biological target: Torsin-1A (Homo sapiens) (UniProt O14656); assay: small-molecule binders of mutant TOR1A in lysate, primary screen, cell lysate, small-molecule microarray, COS7 lysate, 635/667 nm fluorescence (AID 1150); details: COS7 hTOR1A mutant lysate, 635 nm fluorescence, higher = more signal;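 note: score pools 667 nm emission and signal to noise measuring lysate protein binding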
[10] = tested on: Sonic hedgehog protein (Shh); assay: small-molecule binders of Shh protein, primary screen, biochemical, small-molecule microarray, 635/667 nm fluorescence (AID 1151); details: small-molecule microarray binding, 635 nm fluorescence; higher = more signal;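 note: Shh protein binding to compounds spotted on small-molecule microarray slides; score combines spot fluorescence intensity with signal-to-noise across triplicate slides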

SMILES	composite z-score [1]	z-score [2]	z-score [3]	z-score [4]	z-score [5]	composite z-score [6]	composite z-score [7]	composite z-score (Torsin-1A (Homo sapiens) [8])	composite z-score (Torsin-1A (Homo sapiens) [9])	composite z-score [10]
C#Cc1cc2ccccc2oc1=O	-0.365	-0.692 (inactive)	0.534 (inactive)	0.136 (inactive)	6.19 (inactive)	-1.47	-0.149	0.173	-0.539	-1.45
CC(=O)NCCCC[C@@H]1NC(=O)[C@@H]2C[C@H](C(=O)NCCCCCN)[C@H](c3cccc(OCCO)c3)N2C1=O	0.698	-0.804 (inactive)	-1.02 (inactive)	-1.34 (inactive)	-0.892 (inactive)	1.37	-0.19	0.738	-0.0879	1.66
C=CC[C@@H](OC(=O)Nc1ccc(SC)cc1)c1ccc(O)c(F)c1	0.175	-0.77 (inactive)	-1.57 (inactive)	9.49 (active)	3.13 (inactive)	-0.192	-0.0468	0.26	0.163	1.87
C=CCC(OC(C)=O)[C@@H]1[C@@H](N(Cc2ccc(-c3cccc(C(F)(F)F)c3)o2)C(=O)c2ccc(-c3ccccc3)cc2)c2cc(OCCCO)ccc2N1C(=O)Cc1ccc2ccccc2c1 (stereo not given in full)	-0.276	-0.165 (inactive)	-0.184 (inactive)	0.572 (inactive)	0.368 (inactive)	-0.368	-0.113	-1.21	-1.1	-0.0629
CN(C)C(=O)[C@]1(Cc2ccccc2CN=[N+]=[N-])N=C(c2ccc(OCCCO)cc2)O[C@@H]1c1ccccc1	0.682	-5.61 (inactive)	-0.528 (inactive)	0.502 (inactive)	-0.579 (inactive)	0.792	0.111	0.178	0.729	-0.18
COC(=O)c1c(CC[C@@H](CO)NC(=O)N2CCC[C@H]2Cn2cc(C3(O)CCCCC3)nn2)oc(C(C)=O)c1C(=O)OC	-0.0505	-0.257 (inactive)	-0.156 (inactive)	0.498 (inactive)	0.306 (inactive)	0.429	-0.0448	0.666	0.895	1.44
C=C(COC)/C(=C/C[C@H](OC(=O)c1ccncc1)c1ccccc1OCCO)c1cc(C(=O)OC)ccc1OC	0.163	-2.17 (inactive)	0.492 (inactive)	11.9 (active)	2.47 (inactive)	-0.275	-0.0136	1.19	0.664	1.71
COC(=O)[C@@]1(Cc2ccccc2)[C@H]2c3cc(C(=O)N4CCCC4)n(CCc4ccccn4)c3C[C@H]2CN1C(=O)c1ccccc1	0.372	-0.917 (inactive)	1.09 (inactive)	0.201 (inactive)	0.755 (inactive)	1.94	0.605	1.11	1.4	0.311
COC(=O)c1c(CC[C@@H](CO)NC(=O)N[C@@H](C)Cn2cc(-c3ccccn3)nn2)oc(C(C)=O)c1C(=O)OC	0.182	-2.77 (inactive)	-0.243 (inactive)	1.21 (inactive)	0.363 (inactive)	-0.893	0.154	0.372	0.591	1.74
CC#CCO[Si](C#Cc1ccccc1)(C(C)C)C(C)C	-0.254	-1.35 (inactive)	0.687 (inactive)	-0.985 (inactive)	0.852 (inactive)	-1.07	-0.106	-1.43	-0.811	0.12
O=C1C2C=CC(C(O)c3cccc(O)c3)N(Nc3ccc([N+](=O)[O-])cc3)C2C(=O)N1c1ccccc1 (stereo not given)	0.22	-0.933 (inactive)	-0.271 (inactive)	-0.257 (inactive)	-0.489 (inactive)	0.514	0.0649	0.331	0.132	-0.164
COc1ccc([C@H]2OC[C@@H]3C[C@H](Cc4ccccc4)C(=O)N32)cc1	0.204	-3.52 (inactive)	0.305 (inactive)	1.99 (inactive)	0.213 (inactive)	-0.371	-0.0962	0.48	0.0464	0.532
NC(=O)NCC#Cc1ccc2c(c1)[C@]1(C(=O)N2)[C@H](c2ccccc2OCCO)N2[C@H](c3ccccc3)[C@H](c3ccccc3)OC(=O)[C@H]2[C@@H]1C(=O)O	-0.163	-1.22 (inactive)	-1.19 (inactive)	0.595 (inactive)	1.36 (inactive)	0.333	0.121	-0.689	0.28	0.028
C=CCN1C(=O)[C@]2(CCC(=O)OC(C)(C)C)N=C(c3ccc(OCCCO)cc3)O[C@@H]2c2ccccc21	0.176	-3.67 (inactive)	-0.149 (inactive)	0.124 (inactive)	-1.99 (inactive)	0.0475	0.0631	-0.0806	0.19	1.71
CN1C(=O)C2C=CC(C(O)c3cccn3C)N(Nc3ccc([N+](=O)[O-])cc3[N+](=O)[O-])C2C1=O (stereo not given)	0.28	0.515 (inactive)	-0.255 (inactive)	1.4 (inactive)	1.36 (inactive)	0.724	0.188	0.799	0.437	-0.0299
[N-]=[N+]=Nc1ccccc1[C@@H]1OC(c2ccc(OCCCO)cc2)=N[C@]1(Cc1ccccc1)C(=O)N1CCCCC1	0.906	-4.4 (inactive)	0.316 (inactive)	0.241 (inactive)	-0.894 (inactive)	1.38	0.134	0.551	1.37	1.15
[N-]=[N+]=Nc1ccccc1[C@H]1OC(c2ccc(OCCCO)cc2)=N[C@@]1(Cc1ccccc1)C(=O)NCCN1CCOCC1	1.47	-3.37 (inactive)	-0.395 (inactive)	-0.697 (inactive)	-1.62 (inactive)	1.32	0.936	0.596	0.0723	1.44
COC(=O)[C@@]1(Cc2ccc(F)cc2)[C@H]2c3cc(C(=O)N(C)C)n(CCc4ccc(OC)c(Br)c4)c3C[C@H]2CN1C(=O)c1ccccc1	1.88	-4.65 (inactive)	0.167 (inactive)	17.2 (active)	124 (active)	0.221	0.925	0.005	0.741	-1.09
COCCOC(=O)N1C(=O)[C@@]2(c3cc(C#CC4=CCCCC4)ccc31)[C@H](C(=O)Nc1nc3ccccc3s1)[C@H]1C(=O)O[C@H](c3ccccc3)[C@H](c3ccccc3)N1[C@@H]2c1ccc(O)cc1	0.381	-0.67 (inactive)	0.288 (inactive)	0.532 (inactive)	0.817 (inactive)	1.25	-0.0178	1.15	0.358	2.06
O=C1C2C=CC(C(O)C3CC=CCC3)N(Nc3ccccc3)C2C(=O)N1c1ccccc1 (stereo not given)	-0.0727	-2.74 (inactive)	-0.879 (inactive)	0.426 (inactive)	0.305 (inactive)	0.801	0.292	-0.235	0.687	-0.143
COC(=O)[C@@]1(Cc2ccc(F)cc2)[C@H]2c3cc(C(=O)N(C)C)n(Cc4ccc(OC(F)(F)F)cc4)c3C[C@H]2CN1C(=O)c1ccccc1	0.0007	0.875 (inactive)	-0.362 (inactive)	0.397 (inactive)	0.391 (inactive)	0.686	0.0633	0.296	0.569	-0.817
CCCC[C@@H](O)C1=C(COC)C[C@H]2C(=O)N(Cc3ccccc3)C(=O)[C@H]2[C@H]1CO	0.0314	-0.168 (inactive)	0.102 (inactive)	0.216 (inactive)	-0.566 (inactive)	-0.0045	-0.204	0.707	0.69	1.02
CO[C@H]1O[C@H](CO)[C@@H](OC(=O)Nc2ccccc2)[C@H](OC(=O)c2cc3ccccc3[nH]2)[C@H]1OC(=O)c1cc2ccccc2[nH]1	0.411	-4.49 (inactive)	-0.735 (inactive)	-0.211 (inactive)	-0.331 (inactive)	-0.265	0.0636	0.289	0.311	1.3
CCCCCC1=C2CNC(C)(C(=O)OC)C=C2C(C)C1=O (stereo not given)	0.0456	-0.169 (inactive)	0.18 (inactive)	1.34 (inactive)	1.76 (inactive)	-0.162	0.0319	-0.92	-0.38	-0.134
Cc1ccc(F)cc1S(=O)(=O)N[C@@H]1CCN(Cc2ccc(Br)cc2)C1	-0.144	-3.58 (inactive)	0.767 (inactive)	0.764 (inactive)	-1.64 (inactive)	0.165	-0.0986	0.476	0.495	1.29
CCCN1C(=O)[C@]2(Cc3ccccc31)N=C(c1ccc(OCCCO)cc1)O[C@@H]2c1ccccc1	0.489	-5.07 (inactive)	-2.3 (inactive)	0.344 (inactive)	-0.647 (inactive)	0.899	-0.0087	0.738	0.423	1.12
[N-]=[N+]=Nc1ccccc1[C@@H]1OC(c2ccc(OCCCO)cc2)=N[C@]1(Cc1ccccc1)C(=O)O	0.343	-0.626 (inactive)	0.693 (inactive)	1.05 (inactive)	-1.43 (inactive)	0.723	0.207	0.0692	0.285	-0.0767
CCCC=C(CCC)[C@@H](NC(=O)C(C)(C)C)c1ccc(C(=O)OC)cc1	0.0146	-2.97 (inactive)	-0.168 (inactive)	-0.379 (inactive)	-0.744 (inactive)	1.69	0.127	-0.0649	0.123	-0.824
COC(=O)C1=CC(CCCO)=CC(c2cccs2)N(C)C=C1C(=O)OC (stereo not given)	-0.149	-0.786 (inactive)	0.321 (inactive)	-0.285 (inactive)	-0.217 (inactive)	0.0877	0.0485	-0.186	1.04	-0.369
